MITF TRPM1 inh: MITF TRPM1 promoter inhibition in SK-MEL-5 cells | AID 488899 | inhibition, % at 12.5 µM | 330,000 tested, 0.83% active | SK-MEL-5 TRPM1 promoter luciferase, 24 h;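 active means mean inhibition across replicates of 60% or more, whatever share of single replicates reaches that level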
LMP1 NFkB inh: Epstein-Barr LMP1 NF-kappaB reporter inhibition | 350,000 tested, 0.69% active | inhibition, % at 12.5 µM | LMP1-induced NF-kappaB luciferase reporter cells, luminescence; in the data active means inhibition above about 41%;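 further: 0% = neutral control wells and 100% = reference inhibitor control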
PAX8 inh HTS: inhibitors of PAX8 transcriptional activity in RMG-I cells | inhibition, % at 12.6 µM | RMG-I TPO-luciferase reporter, SteadyGlo, 24 h | 360,000 tested, 1.2% active;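 active means mean replicate inhibition at least 60% with every replicate also reaching 60%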;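 further: luciferase light reporting Pax8 driven TPO promoter activity; plate controls were median of neutral control wells for no effect and mitoxantrone controls for full effect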
aSyn UTR inh: MLPCN primary screen, SNCA 5' untranslated region | alpha-synuclein 5'UTR reporter, inhibitor activity | inhibition, % (tested at 7.5 µM) | 300,000 tested, 0.82% active; in the data active means inhibition above about 60%;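 further: H4 neuroglioblastoma cells stably carrying SNCA 5'UTR luciferase fusion; 0% = DMSO wells and 100% = positive control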
Shn3 inh set2: reduces Shn3 3'UTR luciferase signal in osteoblasts; Clone20 osteoblast Shn3 3'UTR firefly luciferase, 24 h; inhibition, % at 12.5 µM; 360,000 tested, 0.52% active;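 active means mean inhibition of at least 75% with every replicate also reaching 75%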;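 further: 0% = median of neutral control wells and 100% = pilot-screen positive control compound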
An asterisk follows results filed as active; ? = inconclusive; . = no result given; ! = a repeat was not active. Hits are enriched below; roughly 2.1% of the tested compounds scored in any of these assays.

SMILES | MITF TRPM1 inh | LMP1 NFkB inh | PAX8 inh HTS | aSyn UTR inh | Shn3 inh set2
CCOC(=O)CSc1nnc(-c2c[nH]c3ccccc23)o1 | -0.1 | -12.6 | 0.5 | -12.9 | -9.1
CCN(CC)CCOC(=O)C(Cc1ccco1)Cc1cccc2ccccc12 (stereo not drawn) | -1.8 | -27.6 | -15.7 | 104.1* | .
Cc1cccc(S(=O)(=O)N2CCCCN3[C@H](CO)[C@@H](c4ccc(C#C[C@H](C)O)cc4)[C@@H]3C2)c1 | . | . | 32.5 | . | .
CC(C)c1ccc(CC(=O)N2CCC2(C)C(=O)NCc2cccc3ccccc23)cc1 (stereo not drawn) | . | . | 33.2 | . | 5.0
N#Cc1cccc(-c2ccc(C3[C@@H]4CN(C(=O)C5CC5)C[C@H]3N4)cc2)c1 (stereo partly drawn) | . | . | 98.0*! | . | .
COc1cc(OC)cc(C2=Cc3ccccc3C(CC(C)=O)N2c2ccc(-c3cccs3)cc2)c1 (stereo not drawn) | . | . | 69.7* | . | .
CCS(=O)(=O)N1N=C(c2cccs2)CC1c1cc2cc(C)ccc2nc1Cl (stereo not drawn) | -24.9 | -7.0 | -61.6 | -67.0 | .
CC(C)(O)C#Cc1ccc([C@@H]2[C@H]3CN(S(C)(=O)=O)CCCCN3[C@H]2CO)cc1 | . | . | 2.4 | . | .
COc1ccc(N=C2CCS(=O)(=O)c3sccc32)cc1 | -4.2 | -18.9 | -42.9 | . | -8.3
O=C1/C(=N\S(=O)(=O)c2cccs2)C([n+]2ccccc2)=C([O-])c2ccccc21 | 104.2* | 27.1 | 78.3* | 50.1 | -13.0
Cc1ccc(S(=O)(=O)Nc2ccc3c(c2)C(=O)N([C@@H](C)CO)C[C@@H](C)[C@H](CN(C)Cc2ccc(C(F)(F)F)cc2)OCCCC[C@H](C)O3)cc1 | . | . | 106.2* | . | .
CCOC(=O)c1c(C)n(-c2ccc(C)cc2)c2ccc(OCC(O)CNCC3CCCO3)cc12 (stereo not drawn) | 69.4* | -9.9 | . | 75.5* | 80.3
CN(C)c1ccc(-c2nc3ccccc3c(=O)[nH]2)cc1 | 11.2 | 33.3 | 80.7* | 52.4 | 0.5
COc1ccccc1NC(c1cccnc1)c1ccc2cccnc2c1O (stereo not drawn) | 8.3 | -7.3 | 1.2 | -22.7 | 33.5
CCN(CC)CCNc1ncnc2c1sc1nc(N3CCOCC3)c3c(c12)CCCC3 | 76.9* | -12.3 | 36.1 | 1.6 | 3.4
CCOc1cccc2sc(N(CCCN(C)C)C(=O)c3ccc(S(=O)(=O)N(C)Cc4ccccc4)cc3)nc12 | 94.5* | -29.6 | 4.9 | ? | 50.3
CCOC(=O)C(c1ccccc1)C(Nc1ccccc1)c1ccccn1 (stereo not drawn) | 3.2 | -0.3 | 11.3 | -7.2 | -0.6
CCc1cnc(N2[C@@H](C#N)[C@@H](c3ccc(C#CC(C)C)cc3)[C@@H]2CO)s1 | . | . | 113.2* | . | .
COc1ccc(CCNC(C(=O)Nc2cc(C)cc(C)c2)c2ccccc2)cc1 (stereo not drawn) | 6.0 | 0.3 | 44.1 | 21.8 | 72.7
CN(Cc1ccc(Cl)c(Cl)c1)C(=O)c1cccc(S(=O)(=O)N2CCN(Cc3ccccc3)CC2)c1 | 13.9 | 6.9 | 34.5 | . | 86.9*
COc1cccc(NC(=O)CN(C)C(=O)CN2C(=O)c3ccc([N+](=O)[O-])cc3C2=O)c1 | 2.4 | -0.2 | 11.0 | -0.5 | 14.9
Cc1ccc(S(=O)(=O)Nc2ccc3c(c2)C(=O)N([C@H](C)CO)C[C@H](C)[C@H](CN(C)Cc2ccc(C(F)(F)F)cc2)OCCCC[C@H](C)O3)cc1 | . | . | 115.1* | . | .
Cn1c2ccccc2c(=O)c2ccc(C#CC3(N)CCCCC3)cc21 | 10.6 | 1.0 | -147.5 | -16.4 | -60.3
COCCCNC(=O)c1ccc(CS(=O)(=O)Cc2cccc(C)c2)o1 | -8.9 | 1.9 | . | 24.1 | 4.2
O=C(C[C@H]1C[C@H]2c3cc(NC(=O)CC4CC4)ccc3O[C@H]2[C@@H](CO)O1)NCc1ccc(Cl)cc1 | . | . | 9.6 | . | .
COc1ccccc1NC(=O)c1nnn(CC(=O)Nc2cc(C)cc(C)c2)c1N | -11.1 | 5.2 | -0.2 | 10.3 | 11.8
Cc1ccc(OCC(=O)N/N=C\c2cn(Cc3ccccc3)c3ccccc23)cc1C | 18.2 | -6.2 | 11.8 | 76.1* | 24.6
COc1ccc(CCNC(=O)CCN2C(=O)[C@@H]3Cc4ccccc4CN3C2=O)cc1 | 2.1 | -0.4 | -2.3 | -7.8 | 7.8
CCOC(=O)c1ccc2nc(NC(C)=O)sc2c1 | -38.4 | -14.8 | -137.4 | -126.4 | -64.0

Compound activity: PubChem BioAssay, Broad Institute
